In PubChem BioAssay one finds z-score and composite z-score data, which are given here for eight compounds.

The source made the active and inactive calls.

Assay [1] is described as follows: E. coli DRC41 culture turbidity changes, primary screen, E. coli filamentation inducer project, strain DRC41, OD650, 48 h (AID 1152).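 Note: E. coli MC1000 strain DRC41 lacking acrAB efflux pump and sulA.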 Conditions: E. coli DRC41 (acrAB sulA), higher = more signal, called active from +8 up or from −8 down.
A short description of assay [2]: small-molecule binders of probe aLefty1, primary screen, biochemical, small-molecule microarray, 635/667 nm fluorescence (AID 1153).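 Note: score merges spot fluorescence with signal-to-noise ratio from the scanned slide images.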 Conditions: higher = more signal.
The nature of assay [3]: PSAC antagonists in infected red cells, primary screen, cell-based, P. falciparum Indochina, OD700, 1 h (AID 1154). To be noted: P. falciparum Indochina infected RBC osmotic lysis, higher = more signal, called active from +8 up or from −8 down.
A short description of assay [4]: PSAC antagonists in infected red cells, primary screen, cell-based, P. falciparum Indochina, OD700, 2 h (AID 1155).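 Note: lysis reports solute entry through the parasite surface anion channel PSAC; channel blockers reduce lysis of infected cells.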 To be noted: P. falciparum Indochina infected erythrocytes, osmotic lysis OD700; higher = more signal, called active from +8 up or from −8 down.
Assay [5] is described as follows: osmotic lysis modulators in infected erythrocytes, primary screen, PSAC antagonist project, cell-based, P. falciparum Indochina, OD700, 3 h (AID 1156). To be noted: higher = more signal, called active from +8 up or from −8 down.
Assay [6] can be described thus: PSAC antagonists in infected red cells, primary screen, cell-based, P. falciparum Indochina, OD700, 18 h (AID 1157). Conditions: P. falciparum Indochina infected erythrocytes, osmotic lysis OD700, 18 h; higher = more signal, called active from +8 up or from −8 down.
Assay [7] is described as follows: modulators of S6 phosphorylation in cells, primary screen, cell-based, A549, cytoblot, luminescence, serum-stimulated (AID 1158).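 Note: serum-stimulated A549 lung adenocarcinoma cells; signal is phosphorylated S6 detected by cytoblot immunostaining with HRP secondary.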 To be noted: A549 phospho-S6 cytoblot, 5 h, higher = more signal.
Assay [8] concerns the target NADPH oxidase 2 (Homo sapiens) (UniProt P04839). Kind of assay: NOX2-dependent H2O2 signal modulators, primary screen, NOX inhibitor project, cell-based, HEK293-NOX2, PMA-stimulated, Amplex Red fluorescence (AID 1159). Note: test concentration not given here. Conditions: 45 min, higher = more signal, called active from +8 up or from −8 down.
Assay [9] has as its target NADPH oxidase 4 (Homo sapiens) (UniProt Q9NPH5). Description: NOX4-dependent H2O2 signal modulators, primary screen, NOX inhibitor project, cell-based, HEK293-NOX4, tetracycline-induced, Amplex Red fluorescence (AID 1160). To be noted: 45 min, higher = more signal, called active from +8 up or from −8 down.
The target of assay [10] is NADPH oxidase 5 (Homo sapiens) (UniProt Q96PH1). Description: NOX5-dependent H2O2 signal modulators, primary screen, NOX inhibitor project, cell-based, HEK293-NOX5, Amplex Red fluorescence (AID 1161). Conditions: HEK293-NOX5, ionomycin, 45 min, higher = more signal.
Assay [11] is described as follows: A549 cell viability effects, profiling panel, calcein-AM fluorescence, 48 h, basal (AID 1162). Note: test concentration not given here. To be noted: higher = more signal.
Assay [12] can be described thus: adipocyte viability effects, profiling panel, cell-based, 3T3-L1 adipocytes, calcein-AM fluorescence, 48 h, basal (AID 1163). Note: test concentration not given here. To be noted: 3T3-L1 adipocytes viability, higher = more signal.
Assay [13] in a line: HepG2 cell viability effects, profiling panel, calcein-AM fluorescence, 48 h, basal (AID 1164). Note: test concentration not given here. To be noted: higher = more signal.
A short description of assay [14]: MM1S cell viability effects, profiling panel, calcein-AM fluorescence, 48 h, basal (AID 1165).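 Note: viability of MM1S multiple myeloma cells under basal unstimulated conditions; test concentration not given here.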 To be noted: higher = more signal.
Assay [15] can be described thus: basal RPMI8226 viability, no added stimulus, profiling panel, cell-based, calcein-AM fluorescence, 48 h, PK04 Diversity Set (AID 1166).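 Note: cells grown under basal conditions without added stimulus; test concentration not given here.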 To be noted: RPMI8226 myeloma viability, higher = more signal.
Assay [16] in a line: basal HepG2 mitochondrial membrane potential changes, profiling panel, cell-based, JC-1 fluorescence, 24 h, 100 nL compound (AID 1167). Note: test concentration not given here. To be noted: higher = more signal.
The nature of assay [17]: basal 3T3-L1 adipocyte mitochondrial potential changes, profiling panel, cell-based, JC-1 fluorescence, 3T3-L1 adipocytes, 24 h, 100 nL compound (AID 1168). Note: test concentration not given here. To be noted: JC-1 mitochondrial fluorescence, higher = more signal, called active from +8 up or from −8 down.
Assay [18] in a line: basal RPMI8226 mitochondrial membrane potential changes, profiling panel, cell-based, JC-1 fluorescence, 24 h, 100 nL compound (AID 1169). Note: test concentration not given here. To be noted: RPMI8226 myeloma, JC-1 mitochondrial potential fluorescence, higher = more signal.
Assay [19] can be described thus: basal MM1S mitochondrial membrane potential changes, profiling panel, cell-based, JC-1 fluorescence, 24 h, 100 nL compound (AID 1170). Note: test concentration not given here. Conditions: higher = more signal.
The nature of assay [20]: A549 lung cancer cell viability effects, profiling panel, resazurin fluorescence, 24 h, PK04 Diversity Set (AID 1171). Note: test concentration not given here. Conditions: higher = more signal, called active from +8 up or from −8 down.

NADPH oxidase 2 (Homo sapiens), sequence (P04839 whole entry, looked up): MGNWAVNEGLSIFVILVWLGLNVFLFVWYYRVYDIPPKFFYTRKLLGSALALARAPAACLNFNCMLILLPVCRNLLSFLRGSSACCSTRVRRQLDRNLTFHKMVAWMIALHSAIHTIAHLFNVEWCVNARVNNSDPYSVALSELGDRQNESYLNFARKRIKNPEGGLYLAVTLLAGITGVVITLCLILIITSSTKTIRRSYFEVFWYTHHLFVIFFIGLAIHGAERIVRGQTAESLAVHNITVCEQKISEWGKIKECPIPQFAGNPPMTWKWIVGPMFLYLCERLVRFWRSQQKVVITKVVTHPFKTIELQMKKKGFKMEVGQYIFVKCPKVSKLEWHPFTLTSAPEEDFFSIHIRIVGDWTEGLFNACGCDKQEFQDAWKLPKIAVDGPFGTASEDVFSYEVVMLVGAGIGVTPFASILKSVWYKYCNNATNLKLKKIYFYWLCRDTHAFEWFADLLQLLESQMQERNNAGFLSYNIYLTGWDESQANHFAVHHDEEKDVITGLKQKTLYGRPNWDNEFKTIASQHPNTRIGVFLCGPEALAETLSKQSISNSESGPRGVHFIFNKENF
NADPH oxidase 4 (Homo sapiens), sequence (Q9NPH5 whole entry, looked up): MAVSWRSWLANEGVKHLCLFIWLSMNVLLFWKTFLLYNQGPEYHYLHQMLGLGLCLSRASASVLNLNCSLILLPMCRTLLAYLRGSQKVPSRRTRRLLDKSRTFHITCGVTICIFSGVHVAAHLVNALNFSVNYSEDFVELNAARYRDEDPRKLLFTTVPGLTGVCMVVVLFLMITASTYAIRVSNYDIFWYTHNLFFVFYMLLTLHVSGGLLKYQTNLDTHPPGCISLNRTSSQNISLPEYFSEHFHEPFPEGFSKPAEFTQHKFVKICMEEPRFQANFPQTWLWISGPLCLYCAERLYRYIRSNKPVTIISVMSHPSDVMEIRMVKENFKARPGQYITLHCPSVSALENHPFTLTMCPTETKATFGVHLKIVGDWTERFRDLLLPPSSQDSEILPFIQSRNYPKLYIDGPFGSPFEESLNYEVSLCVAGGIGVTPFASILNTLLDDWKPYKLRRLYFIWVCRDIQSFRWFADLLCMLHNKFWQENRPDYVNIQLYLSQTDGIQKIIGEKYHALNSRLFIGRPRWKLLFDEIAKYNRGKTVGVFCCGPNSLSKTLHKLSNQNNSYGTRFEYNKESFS
NADPH oxidase 5 (Homo sapiens), sequence (Q96PH1 whole entry, looked up): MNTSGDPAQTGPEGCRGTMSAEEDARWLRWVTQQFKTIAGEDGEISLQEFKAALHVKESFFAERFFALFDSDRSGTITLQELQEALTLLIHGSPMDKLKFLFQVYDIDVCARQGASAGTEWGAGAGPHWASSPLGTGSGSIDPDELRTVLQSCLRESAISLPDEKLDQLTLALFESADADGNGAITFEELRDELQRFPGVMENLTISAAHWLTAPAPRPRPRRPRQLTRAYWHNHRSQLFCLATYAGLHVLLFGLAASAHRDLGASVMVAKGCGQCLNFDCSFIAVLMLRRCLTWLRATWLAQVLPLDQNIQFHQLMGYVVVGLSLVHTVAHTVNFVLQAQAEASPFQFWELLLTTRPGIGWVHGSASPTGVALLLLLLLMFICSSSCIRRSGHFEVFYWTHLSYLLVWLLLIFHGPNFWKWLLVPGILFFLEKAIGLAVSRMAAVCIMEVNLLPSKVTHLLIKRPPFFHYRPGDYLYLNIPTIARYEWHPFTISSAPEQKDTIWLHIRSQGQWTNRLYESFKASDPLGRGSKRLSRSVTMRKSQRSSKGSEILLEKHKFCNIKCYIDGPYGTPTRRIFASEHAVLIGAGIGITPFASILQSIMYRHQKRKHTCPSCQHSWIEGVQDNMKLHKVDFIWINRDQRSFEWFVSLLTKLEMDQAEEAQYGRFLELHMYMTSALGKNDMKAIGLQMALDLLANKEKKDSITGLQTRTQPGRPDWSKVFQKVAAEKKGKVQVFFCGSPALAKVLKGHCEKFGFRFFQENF

`CCCC[C@@H]1C[C@H]1[C@@H](NC(=O)c1ccco1)c1ccccc1`: the z-score in assay [1] was -2.76 (inactive); in assay [3], 4.64 (inactive); in [4] it was 1.16 (inactive); in assay [5], 0.747 (inactive); in assay [6], 0.545 (inactive); in assay [7], -0.446. The z-score in assay [8] was -1.42 (inactive); in [9], -2.53 (inactive); in [10] it was 0.195; in assay [11], -2.22; in assay [12] it was -0.252; in assay [13], -2.22. Also, the z-score in assay [14] is -3.27; in [15], -4.74; in [16], -3.6; in assay [17] it was -1.27 (inactive); in [18], -0.759; in assay [19], -2.24. In addition, in assay [20], the z-score was 2.55 (inactive). The composite z-score in [2] was -0.168.

On to `C[N+](C)(C)CCCCNC(=O)[C@H]1C[C@H]2C(=O)N3CCC[C@H]3C(=O)N2[C@H]1c1ccc(O)cc1`, for which the z-score was -0.314 (inactive) in [1]; 0.542 (inactive) in [3]; 0.196 (inactive) in assay [4]; -1.66 (inactive) in assay [5]; 0.0068 (inactive) in [6]; -0.0429 in [7]. Further, the z-score was -2.45 (inactive) in assay [8]; -0.739 (inactive) in [9]; -1.42 in assay [10]; -0.814 in assay [11]; 0.0179 in [12]; -0.674 in assay [13]. The z-score in [14] is -0.642; in assay [15] it was -0.772; in assay [16], -1.1; in assay [17] it was -1.5 (inactive); in [18], 0.0553; in assay [19], -0.38. Besides, the z-score in assay [20] was 0.0558 (inactive). Moreover, the composite z-score in assay [2] is -0.0141.

Take `O=C(CS)NCCCCCNC(=O)[C@H]1C[C@H]2C(=O)N[C@@H](Cc3ccccc3)C(=O)N2[C@H]1c1cccc(OCCO)c1`: the z-score in assay [1] is 1.77 (inactive); in [3], 3.03 (inactive); in [4] it was 0.724 (inactive); in assay [5] it was -2 (inactive); in assay [6] it was 0.425 (inactive); in assay [7] it was 0.9. Also, the z-score in [8] was 1.69 (inactive); in assay [9] it was 1.34 (inactive); in [10] it was 0.687; in [11], 0.917; in assay [12], -0.0063; in [13] it was 0.585. The z-score in [14] is 0.898; in assay [15] it was -0.156; in [16], 1.3; in assay [17], -0.0668 (inactive); in assay [18], -0.736; in assay [19] it was -0.256. In addition, in [20], the z-score is 0.363 (inactive). The same compound registered a composite z-score in assay [2] of 0.373.

Turning to `CC(C)C[C@@H]1NC(=O)[C@@H]2C[C@H](C(=O)NCCCCN(C)C)[C@H](c3ccc(O)cc3)N2C1=O`, the z-score is -0.0654 (inactive) in assay [1]; -0.202 (inactive) in assay [3]; -0.241 (inactive) in [4]; -0.689 (inactive) in [5]; -0.189 (inactive) in [6]; 0.0488 in assay [7]. In addition, the z-score in assay [8] was -0.298 (inactive); in assay [9] it was 0.167 (inactive); in assay [10], 0.21; in assay [11], -0.583; in assay [12] it was -0.339; in assay [13], -0.375. Moreover, the z-score was 0.12 in assay [14]; 0.579 in [15]; -1.26 in assay [16]; -0.0811 (inactive) in [17]; -0.0507 in assay [18]; 0.218 in assay [19]. In assay [20], the z-score was 0.408 (inactive). This compound also gave a composite z-score in assay [2] of -0.0655.

Turning to `Cc1ccc(S[C@]2(C(=O)NCc3ccccc3)CC(=O)N(Cc3cc(C(F)(F)F)cc(C(F)(F)F)c3)[C@@H]2c2ccc(CO)cc2)cc1`, the z-score is -0.957 (inactive) in [1]; 2.21 (inactive) in [3]; 0.818 (inactive) in assay [4]; 0.677 (inactive) in assay [5]; 0.352 (inactive) in assay [6]; -0.466 in assay [7]. The z-score in assay [8] was 0.314 (inactive); in assay [9] it was 0.546 (inactive); in assay [10], 0.832; in assay [11], -0.549; in assay [12] it was 0.774; in assay [13] it was 0.224. For the same compound, the z-score in assay [14] is -0.125; in assay [15] it was -1.17; in assay [16], -0.271; in assay [17], -0.525 (inactive); in [18], 1.13; in [19], -0.476. Further, in assay [20], the z-score is 0.7 (inactive). Moreover, the composite z-score in [2] is -0.109.

Take `O=C1C2C=CC(C(O)CCc3ccccc3)N(Nc3ccccc3)C2C(=O)N1c1ccccc1` (stereo not given): the z-score is -1.7 (inactive) in [1]; 1.9 (inactive) in [3]; 1.32 (inactive) in assay [4]; 0.624 (inactive) in assay [5]; 1.42 (inactive) in assay [6]; -1.06 in assay [7]. Besides, the z-score was -1.26 (inactive) in [8]; -5.33 (inactive) in [9]; -1.45 in [10]; -1.22 in assay [11]; -1.12 in assay [12]; 0.203 in [13]. In addition, the z-score is -0.46 in assay [14]; 0.198 in assay [15]; -2.35 in assay [16]; -0.727 (inactive) in assay [17]; -0.278 in assay [18]; -0.174 in [19]. The z-score in assay [20] is -0.424 (inactive). Also, the composite z-score in [2] worked out at 0.767.

As to `Cc1ccc(S[C@]2(C(=O)NCCCN(C)C)CC(=O)N(C(C)C)[C@@H]2c2ccc(CO)cc2I)cc1`, the z-score in assay [1] is 0.997 (inactive); in assay [3], 6.19 (inactive); in assay [4], -0.185 (inactive); in [5], 1.38 (inactive); in assay [6], 0.277 (inactive); in assay [7], -0.265. The z-score was 0.347 (inactive) in assay [8]; -0.675 (inactive) in [9]; 2.17 in [10]; 2.16 in assay [11]; -0.054 in assay [12]; 0.498 in assay [13]. Also, the z-score is -3.07 in [14]; -1.37 in assay [15]; 2.47 in [16]; 1.06 (inactive) in assay [17]; -0.423 in assay [18]; -2.32 in assay [19]. Besides, the z-score in assay [20] is 0.505 (inactive). Moreover, the composite z-score in [2] was found to be 0.264.

In the case of `[N-]=[N+]=NCc1ccccc1[C@H]1OC(c2ccc(OCCCO)cc2)=N[C@@]1(Cc1ccccc1)C(=O)O`, the z-score is -1.02 (inactive) in assay [1]; 17.6 (active) in [3]; 1.59 (inactive) in [4]; -0.907 (inactive) in assay [5]; 0.246 (inactive) in [6]; -0.239 in assay [7]. The z-score was 0.861 (inactive) in assay [8]; 1.27 (inactive) in assay [9]; 1.65 in assay [10]; 1.17 in assay [11]; -1.06 in assay [12]; 0.991 in assay [13]. Moreover, the z-score in [14] is 0.791; in assay [15] it was 0.465; in [16], -0.0179; in [17] it was 0.241 (inactive); in [18] it was -0.491; in assay [19] it was -0.804. The z-score in assay [20] was 0.932 (inactive). In assay [2], this compound displayed a composite z-score of -0.166.
